Hits are enriched below; roughly 4.6% of the tested compounds scored in any of these assays.
Epigenetic reg: epigenetic control regulation, reporter derepression; 280,000 tested, 0.2% active; Potency, µM (doses to about 53.9 µM), without a hit: at the top dose GFP activation, usual class: activators; AID 1865; murine LDR cells, GFP reporter derepression, 30 h; active = well fitted activation curve with a large enough effect; note: potency is the fitted concentration of half-maximal effect; % of control where 0% means no effect; nearly all actives have a fitted effect of over 60% in size
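Reporter derepression read as number of fluorescent GFP-positive objects, 20-120 um in size, counted by laser-scanning cytometer. Mouse LDR line with an epigenetically silenced CMV-GFP locus; compound incubation 30 h, 37 C.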
TRHR ag: agonists of human TRH receptor; activation, % at 2 µM; TRHR cells, calcium flux fluo-8, FDSS agonist mode; AID 493084; 360,000 tested, 0.18% active; note: 0% is about no effect
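TRHR-expressing cells loaded with fluo-8 calcium dye; 23 nL library compound pin-transferred, kinetic FDSS fluorescence (Ex 480/Em 530) recorded about 180 s for agonist-induced calcium release, before a 10 nM TRH EC20 addition for potentiator mode.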
D1 PAM: enhances dopamine response at the human D1 receptor | P21728 | HEK293 TREx D1 cells, calcium flux, dopamine EC20 potentiation | potentiation, % at 10 µM | 360,000 tested, 0.036% active | AID 504651; in the data active = potentiation above about 30%; note: 0% is about no effect
Target sequence (P21728 whole entry, looked up): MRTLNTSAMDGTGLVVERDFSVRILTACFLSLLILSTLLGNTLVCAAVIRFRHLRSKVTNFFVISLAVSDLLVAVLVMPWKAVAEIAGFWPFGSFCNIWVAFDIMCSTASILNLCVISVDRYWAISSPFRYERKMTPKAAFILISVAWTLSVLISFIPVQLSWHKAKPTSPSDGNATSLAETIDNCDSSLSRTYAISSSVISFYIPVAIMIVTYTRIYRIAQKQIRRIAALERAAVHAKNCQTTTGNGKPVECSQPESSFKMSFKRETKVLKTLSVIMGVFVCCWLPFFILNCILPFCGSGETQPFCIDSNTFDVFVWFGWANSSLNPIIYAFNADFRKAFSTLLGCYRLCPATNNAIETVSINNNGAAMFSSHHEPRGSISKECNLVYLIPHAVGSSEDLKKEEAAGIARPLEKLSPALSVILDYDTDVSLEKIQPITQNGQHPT
D1 antagonist: human D1 dopamine receptor antagonism; HEK293 TREx D1 cells, calcium flux, dopamine EC80; stronger effect = lower value; activity change, negative = inhibition, % at 10 µM; 360,000 tested, 3.2% active; P21728; in the data active = activity change below about -30%; note: % is set by controls: 0 for no effect and ±100 for the full control effect
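Compound effects on dopamine-evoked calcium signalling were measured in tetracycline-induced HEK293 Trex D1 cells. Dopamine at EC80 followed a 180 s compound pre-read, and fluorescence was tracked kinetically for 180 s more.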
TRHR enhancer: TRH receptor (human) allosteric enhancement. P34981. TRHR cells, fluo-8 calcium fluorescence, EC20 TRH enhancement. enhancement, % at 2 µM. 360,000 tested, 0.66% active. AID 493056; in the data active = enhancement above about 30%; note: 0% is about no effect
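TRHR-expressing cells loaded with fluo-8 calcium dye were read kinetically (ex 480/em 530) during compound addition, then stimulated with an EC20 of TRH (10 nM final). Enhancement of the Gq-mediated intracellular calcium response was scored.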
D1 ag: activates the human D1 dopamine receptor. HEK293 T-REx D1 cells, calcium flux, agonist mode. activation, % at 2 µM. 360,000 tested, 1% active. AID 504660; note: 0% is about no effect
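Inducible HEK293 T-REx D1 cells, force-coupled to calcium signalling, were plated at 4000 cells/well with tetracycline and held overnight at 30 C. After no-wash calcium dye loading, compound-evoked calcium rise over 180 s flagged agonists.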
An asterisk follows results filed as active; ? = inconclusive; · = no result given; [ ] = remark or other dose. Cut-off read from the data, not from the text of the source, unless noted: active = activation above about 30%; inactive = the rest.

SMILES | Epigenetic reg | TRHR ag | D1 PAM | D1 antagonist | TRHR enhancer | D1 ag
CCOc1ccc(C2CC(c3ccccc3C)n3ncnc3N2)cc1 (centres undefined) | -1% | -1 | · | -40* | -4 | 14
CCOC(=O)c1oc2ccc(S(=O)(=O)n3nc(-c4ccc(Cl)cc4)cc3N)cc2c1C | -1% | 0 | -2 | -16 | 2 | 1
Cc1c(Cl)cccc1NC(=O)c1ccc2c(c1)nnn2C1CCCC1 | ? | 0 | -1 | -30 | 3 | 2
O=C(COC(=O)c1ccc(S(=O)(=O)NCc2ccco2)cc1)NCc1ccc(F)cc1 | · | 1 | -4 | -41* | 0 | 4
Cc1ccc(/C=N/NC(=O)c2nnn(-c3nonc3N)c2-c2ccc3c(c2)OCO3)s1 | · | 0 | 36* | 71 | 7 | 49*
CCC(=O)Nc1ccc2c(c1)C(=O)c1ccccc1C2=O | -1% | 0 | -3 | -3 | 4 | 0
COc1cccc2c1OC(=O)CC2c1ccc(C)cc1 (centres undefined) | 13%[96.6 µM] | · | · | · | · | ·
CCOc1ccc(-n2c(CCC(=O)O)ccc2-c2ccc(Br)cc2)cc1 | 0% | 0 | 1 | -7 | 33* | 6
Cc1ccn2c(-c3csc(NCc4ccccc4)n3)c(C)nc2c1 | 1% | 0 | -17 | -33* | -5 | 8
Cc1ccc(N/C(N)=N/c2nc(CSc3nnc(N)s3)cc(=O)[nH]2)cc1 | 0% | 0 | -4 | -34* | 3 | 5
COCCCn1c(SCC(=O)NCc2ccccc2)nc2c(sc3ccccc32)c1=O | 1% | 0 | -3 | -39* | -3 | 6
FC(F)Sc1ccc(NC(=S)NCc2ccccc2)cc1 | -3% | 1 | -13 | -32* | -3 | 16
O=C(Nc1ccc(Oc2cccnc2)cc1)C1CCN(Cc2cccc(Cl)c2)CC1 | · | 1 | -12 | -37* | 2 | 49*
CCOc1ccc(N2CC(C(=O)Nc3cc(OCC)c(N4CCOCC4)cc3OCC)CC2=O)cc1 (centres undefined) | · | -1 | 0 | 8 | 4 | 2
CCc1nn2c(=O)cc(COC(=O)c3cccc(NC(=O)c4cccs4)c3)nc2s1 | 0% | -1 | 1 | 3 | 0 | 0
COc1ccc(N(CC(=O)NCCc2ccccc2)S(=O)(=O)c2ccccc2)c(OC)c1 | 0% | -2 | -2 | 3 | -7 | 3
CC(C)N1CCc2c(sc(NC(=O)c3cc4cc([N+](=O)[O-])ccc4s3)c2C(N)=O)C1 | ? | 16 | -1 | -14 | 2 | 35*
COCCNC(=O)C1=CC(c2ccc3c(c2)OCO3)=NS(=O)(=O)N1C | 2% | 1 | 0 | 0 | -1 | 1
Cc1ccc(CNC(=O)c2ccc3c(c2)N(Cc2ccccc2F)C(=O)c2ccccc2S3(=O)=O)cc1 | 0% | 1 | -1 | -5 | 1 | 7
Cc1cc(C)cc(C(=O)N(CCc2ccccc2)C2CC3CCC(C2)N3C)c1 (centres undefined) | · | 0 | -1 | -31* | 1 | 9
CCC1CN(C(=O)Nc2cccc3c2CCCC3)c2cc(C)ccc2O1 (centres undefined) | 1% | 0 | -2 | -60* | -2 | 0
CCN(CC)C(=O)c1sc2c(c1C)c(=O)n(Cc1ccccc1)c(=O)n2Cc1ccccc1C | 0% | 0 | 0 | -8 | 3 | 0
O=C(CSc1ccncc1)Nc1ccc2ccccc2c1 | 0% | 0 | -9 | -31* | -2 | 14
COc1cc(C2c3c(oc4ccccc4c3=O)C(=O)N2Cc2ccc(C)cc2)ccc1O (centres undefined) | -1% | 0 | -5 | 11 | 22 | 1
CCN1/C(=C/C=C/C=C/C=C/c2sc3ccccc3[n+]2CC)Sc2ccccc21 | · | 1 | 2 | 0 | 32* | 0
SMILES | Epigenetic reg | TRHR ag | D1 PAM | D1 antagonist | TRHR enhancer | D1 ag
COc1ccc(OC)c(CCNC(=O)Cn2sc3nc(C)cc(C)c3c2=O)c1 | 2% | -1 | -10 | -48* | 8 | 3
O=C(CCCn1c(=O)c2ccccc2n(Cc2ccc(F)cc2Cl)c1=O)NCCc1ccc(Cl)cc1 | -1% | 0 | 0 | 1 | -1 | -2
Cc1sc2ncn(CC(=O)N3CCN(c4ccccc4)CC3)c(=O)c2c1S(=O)(=O)N1CCC(C)CC1 | 0% | 0 | 0 | 3 | -2 | 1
O=C(NCCCCNC(=O)c1ccc(Br)cc1)c1ccc(Br)cc1 | · | 0 | -5 | -33* | -2 | 0
COc1ccc(OCC(=O)Nc2ccc3c(c2)N(C)C(=O)c2ccccc2S3)cc1 | 0% | 0 | 1 | 14 | 2 | 0
CCc1ccc(OCC(=O)Nc2ccncc2)cc1 | · | -1 | -3 | -12 | -9 | 15
FC(F)(F)COc1cc(-c2nnc(SCc3ccccc3)n2Cc2ccco2)cc(OCC(F)(F)F)n1 | 0% | 3 | -4 | -1 | -5 | 32*
COC(=O)c1ccccc1NC(=O)CCC(=O)N1CCSc2ccccc21 | · | 0 | -7 | -4 | -3 | 1
O=C(CCCCn1c(=O)[nH]c2ccsc2c1=O)N1CCN(c2cccc(Cl)c2)CC1 | -5% | 0 | -1 | -36* | 1 | 4
COc1ccc(NC(=O)c2c(NC(=O)CCC(=O)O)sc3c2CCCCC3)cc1 | 1% | 0 | 8 | -5 | 12 | 3
CCOC(=O)c1c(C)[nH]c(C(=O)C(C)Cl)c1C (centres undefined) | -2% | 0 | -13 | -32* | -4 | 1
CC(C)NC[C@@H](O)c1ccc(O)c(O)c1 | 0% | 0 | 5 | -32* | 10 | 0
CCC(=O)Nc1sc2c(c1C(=O)Nc1ccccc1C)CCC(C)C2 (centres undefined) | -2% | 0 | 3 | -1 | -5 | 9
CCOc1ccc(-n2nc(CO)c(C(=O)NCc3ccc(Cl)cc3)n2)cc1 | -2% | 0 | 0 | 14 | 1 | 5
COc1cc(OC)c(NC(=O)C2=C(C)C(=O)OC23CCCCCC3)cc1Cl | 0% | 0 | -6 | -70* | 14 | -1
CCCCN(C)CC(O)Cn1cc(/C=C/C(=O)c2ccc(OC)c(OC)c2)c2ccccc21 (centres undefined) | 3% | 22 | -3 | -7 | -5 | 63*
O=C(Nc1ccccc1)N1CCN(c2cccc(C(F)(F)F)c2)CC1 | 0% | 2 | -8 | -34* | 6 | 27
O=c1oc2ccc(F)cc2cc1-c1nc(-c2cccs2)no1 | 1% | 1 | -3 | -1 | 4 | 1
O=C(CCNC(=O)Cn1ccc2ccccc2c1=O)NCCCN1CCN(c2ccccc2F)CC1 | 7% | -1 | -16 | -68* | -3 | 2
COc1ccccc1CNC(=O)/C=C/c1cc2c(cc1Br)OCO2 | 0% | 0 | -1 | -30* | 0 | 8
